Measured values from article PMC7862700, “An all-to-all approach to the identification of sequence-specific readers for epigenetic DNA modifications on cytosine”.

Tests used:
Assay in all cases: DAPPL (digital affinity profiling via proximity ligation, sequencing); 10 mM Tris-HCl pH 7.5, 50 mM NaCl, 1 mM DTT, 4% glycerol, room temperature, 30 min; GST-TFs on glutathione beads, 16-mer random dsDNA library, 0.1% formaldehyde crosslink after washing; high values mean tight binding
[1] = target: T1, FLI1 (Homo sapiens, UniProt Q01543 1-452); conditions: protein: recombinant; tags: N-terminal GST; dsDNA, one strand shown
T1 sequence: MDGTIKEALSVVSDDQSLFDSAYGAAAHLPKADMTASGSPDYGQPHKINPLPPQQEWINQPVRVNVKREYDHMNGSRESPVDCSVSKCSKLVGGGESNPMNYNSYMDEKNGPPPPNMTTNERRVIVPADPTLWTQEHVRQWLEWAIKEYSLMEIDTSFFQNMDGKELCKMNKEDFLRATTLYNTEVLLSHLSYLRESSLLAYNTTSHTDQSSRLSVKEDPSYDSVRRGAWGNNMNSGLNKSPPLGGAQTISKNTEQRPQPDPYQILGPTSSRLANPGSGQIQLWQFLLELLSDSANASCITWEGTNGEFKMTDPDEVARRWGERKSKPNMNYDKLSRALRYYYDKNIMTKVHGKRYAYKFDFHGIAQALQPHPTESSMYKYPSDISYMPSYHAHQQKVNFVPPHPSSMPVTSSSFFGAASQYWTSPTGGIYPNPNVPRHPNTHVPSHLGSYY
In short: (§1)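 Human transcription factors were made in yeast as GST fusions, captured on glutathione beads and barcoded with DNA. With a tag-only sample included, the pool was incubated with 200 nmole of a random double-stranded 16-mer DNA library in Tris/NaCl/DTT/glycerol buffer at room temperature for 30 min, then crosslinked with 0.1% formaldehyde after washing, ligated by proximity, amplified and sequenced. For binding signal, each hexamer's read frequency for a factor is divided by its frequency for the tag-only sample.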

[2] = target: T2, ELK1 (Homo sapiens, UniProt P19419 1-428); conditions: protein: recombinant; tags: N-terminal GST; dsDNA, one strand shown
T2 sequence: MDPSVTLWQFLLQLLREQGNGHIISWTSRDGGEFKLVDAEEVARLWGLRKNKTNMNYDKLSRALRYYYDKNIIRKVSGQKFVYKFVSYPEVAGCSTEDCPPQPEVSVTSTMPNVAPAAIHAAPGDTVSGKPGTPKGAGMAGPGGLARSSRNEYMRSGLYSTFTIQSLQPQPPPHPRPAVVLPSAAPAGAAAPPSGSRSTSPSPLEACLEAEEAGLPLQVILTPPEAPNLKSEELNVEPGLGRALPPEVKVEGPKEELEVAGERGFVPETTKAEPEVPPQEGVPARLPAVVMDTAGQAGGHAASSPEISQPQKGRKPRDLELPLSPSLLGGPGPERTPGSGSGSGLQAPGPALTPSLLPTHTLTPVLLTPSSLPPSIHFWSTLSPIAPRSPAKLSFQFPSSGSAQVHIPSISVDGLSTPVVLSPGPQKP
In short: as §1

[3] = target: T3, GABPA (Homo sapiens, UniProt Q06546 1-454); conditions: protein: recombinant; tags: N-terminal GST; dsDNA, one strand shown
T3 sequence: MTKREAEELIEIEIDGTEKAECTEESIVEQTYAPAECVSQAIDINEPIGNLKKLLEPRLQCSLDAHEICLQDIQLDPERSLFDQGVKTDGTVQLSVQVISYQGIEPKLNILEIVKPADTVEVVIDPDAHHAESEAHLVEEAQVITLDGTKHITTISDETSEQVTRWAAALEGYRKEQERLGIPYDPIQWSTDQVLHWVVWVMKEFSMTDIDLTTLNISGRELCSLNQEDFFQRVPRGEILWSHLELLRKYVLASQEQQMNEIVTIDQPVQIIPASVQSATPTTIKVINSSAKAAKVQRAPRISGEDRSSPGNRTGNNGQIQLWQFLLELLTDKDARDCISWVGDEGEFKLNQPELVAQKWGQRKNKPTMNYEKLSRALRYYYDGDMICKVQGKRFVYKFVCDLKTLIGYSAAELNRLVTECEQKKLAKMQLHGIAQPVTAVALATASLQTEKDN
In short: as §1

[4] = target: T4, ERG (Homo sapiens, UniProt P11308 1-479); conditions: protein: recombinant; tags: N-terminal GST; dsDNA, one strand shown
T4 sequence: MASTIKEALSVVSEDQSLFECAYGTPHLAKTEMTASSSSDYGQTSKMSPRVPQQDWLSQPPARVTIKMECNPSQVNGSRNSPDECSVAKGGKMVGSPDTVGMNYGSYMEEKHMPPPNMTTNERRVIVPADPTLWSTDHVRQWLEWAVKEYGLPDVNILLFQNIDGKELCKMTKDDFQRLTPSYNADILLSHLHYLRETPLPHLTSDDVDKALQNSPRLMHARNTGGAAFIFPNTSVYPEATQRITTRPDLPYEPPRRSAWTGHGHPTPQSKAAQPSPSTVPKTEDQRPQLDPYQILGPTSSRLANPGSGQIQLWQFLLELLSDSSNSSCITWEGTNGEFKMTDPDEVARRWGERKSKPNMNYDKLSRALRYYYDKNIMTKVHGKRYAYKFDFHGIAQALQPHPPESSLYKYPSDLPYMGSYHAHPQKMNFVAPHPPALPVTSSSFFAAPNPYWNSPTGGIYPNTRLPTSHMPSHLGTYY
In short: as §1

[5] = target: ELF1 (Homo sapiens, UniProt P32519 1-619); conditions: protein: recombinant; tags: N-terminal GST; dsDNA, one strand shown
In short: as §1

[6] = target: T5, EHF (Homo sapiens, UniProt Q9NZC4 1-300); conditions: protein: recombinant; tags: N-terminal GST; dsDNA, one strand shown
T5 sequence: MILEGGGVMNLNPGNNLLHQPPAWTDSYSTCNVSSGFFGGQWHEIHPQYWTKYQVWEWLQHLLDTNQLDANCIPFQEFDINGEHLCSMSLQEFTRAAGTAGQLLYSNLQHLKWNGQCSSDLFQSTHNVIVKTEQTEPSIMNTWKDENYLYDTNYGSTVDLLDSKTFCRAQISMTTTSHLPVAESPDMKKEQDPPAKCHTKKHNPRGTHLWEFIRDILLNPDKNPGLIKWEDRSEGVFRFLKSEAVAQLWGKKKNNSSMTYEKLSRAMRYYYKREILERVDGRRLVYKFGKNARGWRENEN
In short: as §1

[7] = target: SPI1 (Homo sapiens, UniProt P17947 1-270); conditions: protein: recombinant; tags: N-terminal GST; dsDNA, one strand shown
In short: as §1

[8] = target: SPIB (Homo sapiens, UniProt Q01892 1-262); conditions: protein: recombinant; tags: N-terminal GST; dsDNA, one strand shown
In short: as §1

[9] = target: T6, ELK3 (Homo sapiens, UniProt P41970 1-407); conditions: protein: recombinant; tags: N-terminal GST; dsDNA, one strand shown
T6 sequence: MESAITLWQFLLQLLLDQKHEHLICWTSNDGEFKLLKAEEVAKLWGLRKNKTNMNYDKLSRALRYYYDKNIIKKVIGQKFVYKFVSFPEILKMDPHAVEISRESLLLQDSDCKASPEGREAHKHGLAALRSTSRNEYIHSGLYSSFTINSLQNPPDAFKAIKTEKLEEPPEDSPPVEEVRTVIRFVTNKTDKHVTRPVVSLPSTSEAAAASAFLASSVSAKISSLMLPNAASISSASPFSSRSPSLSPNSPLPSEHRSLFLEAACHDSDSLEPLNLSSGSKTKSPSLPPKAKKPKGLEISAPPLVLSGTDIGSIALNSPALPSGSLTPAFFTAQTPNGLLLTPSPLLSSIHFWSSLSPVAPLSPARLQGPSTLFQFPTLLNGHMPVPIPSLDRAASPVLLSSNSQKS
In short: as §1

[10] = target: T7, FEV (Homo sapiens, UniProt Q99581 1-238); conditions: protein: recombinant; tags: N-terminal GST; dsDNA, one strand shown
T7 sequence: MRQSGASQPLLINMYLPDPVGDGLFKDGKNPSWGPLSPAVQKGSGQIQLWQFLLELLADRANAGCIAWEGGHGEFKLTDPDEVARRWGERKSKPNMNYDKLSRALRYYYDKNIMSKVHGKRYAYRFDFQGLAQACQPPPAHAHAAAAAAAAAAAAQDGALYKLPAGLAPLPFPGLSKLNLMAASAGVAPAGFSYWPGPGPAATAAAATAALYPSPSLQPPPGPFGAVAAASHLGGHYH
In short: as §1

[11] = target: ETV5 (Homo sapiens, UniProt P41161 1-510); conditions: protein: recombinant; tags: N-terminal GST; dsDNA, one strand shown
In short: as §1

[12] = target: HSF1 (Homo sapiens, UniProt Q00613 1-529); conditions: protein: recombinant; tags: N-terminal GST; chain copies: 3; dsDNA, one strand shown
In short: as §1

[13] = target: T8, SPIC (Homo sapiens, UniProt Q8N5J4 1-248); conditions: protein: recombinant; tags: N-terminal GST; dsDNA, one strand shown
T8 sequence: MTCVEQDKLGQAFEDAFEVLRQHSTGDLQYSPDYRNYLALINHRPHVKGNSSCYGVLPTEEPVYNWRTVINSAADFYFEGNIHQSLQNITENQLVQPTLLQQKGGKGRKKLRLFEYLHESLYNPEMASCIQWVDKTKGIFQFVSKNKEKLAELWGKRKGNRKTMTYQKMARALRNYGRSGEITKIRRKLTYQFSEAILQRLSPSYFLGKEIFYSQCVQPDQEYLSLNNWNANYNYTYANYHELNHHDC
In short: as §1

[14] = target: ELF4 (Homo sapiens, UniProt Q99607 1-663); conditions: protein: recombinant; tags: N-terminal GST; dsDNA, one strand shown
In short: as §1

[15] = target: T9, ELK4 (Homo sapiens, UniProt P28324-2 1-405); conditions: protein: recombinant; tags: N-terminal GST; dsDNA, one strand shown
T9 sequence: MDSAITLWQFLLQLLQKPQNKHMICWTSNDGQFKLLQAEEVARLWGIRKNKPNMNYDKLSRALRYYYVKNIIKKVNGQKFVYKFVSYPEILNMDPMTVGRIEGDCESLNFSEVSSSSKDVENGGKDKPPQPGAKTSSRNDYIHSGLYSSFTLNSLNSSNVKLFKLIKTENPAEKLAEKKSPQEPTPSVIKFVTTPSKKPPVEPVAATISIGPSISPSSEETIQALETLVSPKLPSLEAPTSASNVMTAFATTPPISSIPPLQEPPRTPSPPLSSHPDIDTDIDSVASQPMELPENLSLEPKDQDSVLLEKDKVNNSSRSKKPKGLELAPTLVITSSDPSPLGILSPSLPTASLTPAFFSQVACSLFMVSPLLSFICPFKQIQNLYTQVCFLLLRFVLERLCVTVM
In short: as §1

[16] = target: T10, ETV2 (Homo sapiens, UniProt O00321 1-342); conditions: protein: recombinant; tags: N-terminal GST; dsDNA, one strand shown
T10 sequence: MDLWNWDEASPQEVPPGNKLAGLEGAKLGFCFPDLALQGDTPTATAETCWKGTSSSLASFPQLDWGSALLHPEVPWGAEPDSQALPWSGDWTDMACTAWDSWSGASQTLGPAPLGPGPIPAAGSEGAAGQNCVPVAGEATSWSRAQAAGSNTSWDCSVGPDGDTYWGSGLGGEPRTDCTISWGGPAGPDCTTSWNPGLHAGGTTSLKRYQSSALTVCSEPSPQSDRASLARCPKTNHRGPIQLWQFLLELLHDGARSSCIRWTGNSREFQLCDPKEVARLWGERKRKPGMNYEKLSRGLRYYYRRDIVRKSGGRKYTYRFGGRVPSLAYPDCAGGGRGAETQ
In short: as §1

[17] = target: T11, ELF3 (Homo sapiens, UniProt P78545 1-371); conditions: protein: recombinant; tags: N-terminal GST; dsDNA, one strand shown
T11 sequence: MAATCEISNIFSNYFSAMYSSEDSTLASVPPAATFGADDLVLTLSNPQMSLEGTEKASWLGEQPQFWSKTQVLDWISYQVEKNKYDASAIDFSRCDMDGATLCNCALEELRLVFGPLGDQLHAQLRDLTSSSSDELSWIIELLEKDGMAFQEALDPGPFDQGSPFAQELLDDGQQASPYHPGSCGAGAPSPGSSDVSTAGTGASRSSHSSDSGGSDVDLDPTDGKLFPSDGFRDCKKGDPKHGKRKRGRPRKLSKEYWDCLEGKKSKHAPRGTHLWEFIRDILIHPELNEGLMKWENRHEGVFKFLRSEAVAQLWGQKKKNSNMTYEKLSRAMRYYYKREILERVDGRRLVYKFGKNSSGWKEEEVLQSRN
In short: as §1

[18] = target: CRX (Homo sapiens, UniProt O43186 1-299); conditions: protein: recombinant; tags: N-terminal GST; dsDNA, one strand shown
In short: as §1

[19] = target: ETV1 (Homo sapiens, UniProt P50549 1-477); conditions: protein: recombinant; tags: N-terminal GST; dsDNA, one strand shown
In short: as §1

CRX, sequence (O43186 whole entry): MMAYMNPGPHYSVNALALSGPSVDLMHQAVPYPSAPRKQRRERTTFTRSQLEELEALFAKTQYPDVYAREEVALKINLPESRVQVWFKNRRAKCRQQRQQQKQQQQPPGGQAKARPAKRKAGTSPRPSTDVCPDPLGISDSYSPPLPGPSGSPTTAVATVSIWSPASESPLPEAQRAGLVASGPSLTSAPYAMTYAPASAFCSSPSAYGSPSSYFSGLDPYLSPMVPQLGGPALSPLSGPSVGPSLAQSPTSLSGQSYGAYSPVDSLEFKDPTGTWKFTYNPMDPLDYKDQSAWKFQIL
ELF1, sequence (P32519 whole entry): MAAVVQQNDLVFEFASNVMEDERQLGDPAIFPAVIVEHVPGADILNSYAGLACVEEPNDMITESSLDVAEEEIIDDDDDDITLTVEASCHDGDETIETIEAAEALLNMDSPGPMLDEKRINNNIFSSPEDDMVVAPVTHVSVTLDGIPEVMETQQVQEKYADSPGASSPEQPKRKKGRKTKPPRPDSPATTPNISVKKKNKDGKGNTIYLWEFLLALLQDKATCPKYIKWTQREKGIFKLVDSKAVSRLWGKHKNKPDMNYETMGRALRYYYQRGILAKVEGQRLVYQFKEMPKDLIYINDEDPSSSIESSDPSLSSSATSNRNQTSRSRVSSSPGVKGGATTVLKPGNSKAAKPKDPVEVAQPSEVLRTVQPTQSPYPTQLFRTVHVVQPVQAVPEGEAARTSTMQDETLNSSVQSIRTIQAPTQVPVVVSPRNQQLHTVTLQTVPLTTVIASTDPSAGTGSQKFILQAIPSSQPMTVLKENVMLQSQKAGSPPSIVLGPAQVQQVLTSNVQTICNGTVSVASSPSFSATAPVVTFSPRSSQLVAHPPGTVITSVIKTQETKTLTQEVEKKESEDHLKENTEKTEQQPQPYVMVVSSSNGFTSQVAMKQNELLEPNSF
ETV5, sequence (P41161 whole entry): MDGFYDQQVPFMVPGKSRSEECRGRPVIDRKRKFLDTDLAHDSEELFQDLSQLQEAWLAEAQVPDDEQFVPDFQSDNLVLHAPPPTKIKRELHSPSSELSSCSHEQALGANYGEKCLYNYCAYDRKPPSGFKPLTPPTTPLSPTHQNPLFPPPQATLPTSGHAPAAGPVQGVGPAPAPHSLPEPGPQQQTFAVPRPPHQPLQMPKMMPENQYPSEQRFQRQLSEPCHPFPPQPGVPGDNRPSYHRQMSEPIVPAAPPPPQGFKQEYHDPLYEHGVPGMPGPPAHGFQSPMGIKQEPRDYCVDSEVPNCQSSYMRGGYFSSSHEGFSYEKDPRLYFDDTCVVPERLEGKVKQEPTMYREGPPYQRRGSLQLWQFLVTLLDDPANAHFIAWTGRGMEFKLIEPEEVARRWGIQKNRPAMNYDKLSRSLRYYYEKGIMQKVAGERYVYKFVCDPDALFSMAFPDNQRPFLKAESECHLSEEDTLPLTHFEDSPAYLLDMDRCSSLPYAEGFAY
ELF4, sequence (Q99607 whole entry): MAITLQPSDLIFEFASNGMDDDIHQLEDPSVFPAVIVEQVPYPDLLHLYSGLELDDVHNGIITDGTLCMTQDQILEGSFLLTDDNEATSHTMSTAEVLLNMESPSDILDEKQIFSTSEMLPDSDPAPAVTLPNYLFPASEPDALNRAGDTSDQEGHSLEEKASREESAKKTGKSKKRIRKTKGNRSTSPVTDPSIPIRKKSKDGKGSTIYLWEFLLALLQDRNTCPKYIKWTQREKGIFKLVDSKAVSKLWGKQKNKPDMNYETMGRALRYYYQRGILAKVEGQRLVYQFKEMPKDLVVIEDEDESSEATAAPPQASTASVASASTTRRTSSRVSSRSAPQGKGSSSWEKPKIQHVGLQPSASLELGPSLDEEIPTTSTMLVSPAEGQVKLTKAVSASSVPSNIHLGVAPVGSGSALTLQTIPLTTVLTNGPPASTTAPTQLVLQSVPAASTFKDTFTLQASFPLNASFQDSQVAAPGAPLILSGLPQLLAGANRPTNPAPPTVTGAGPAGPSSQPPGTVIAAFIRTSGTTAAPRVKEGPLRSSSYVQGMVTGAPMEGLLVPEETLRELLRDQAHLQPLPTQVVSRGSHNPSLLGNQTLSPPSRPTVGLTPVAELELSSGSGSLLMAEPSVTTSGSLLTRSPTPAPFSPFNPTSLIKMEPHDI
ETV1, sequence (P50549 whole entry): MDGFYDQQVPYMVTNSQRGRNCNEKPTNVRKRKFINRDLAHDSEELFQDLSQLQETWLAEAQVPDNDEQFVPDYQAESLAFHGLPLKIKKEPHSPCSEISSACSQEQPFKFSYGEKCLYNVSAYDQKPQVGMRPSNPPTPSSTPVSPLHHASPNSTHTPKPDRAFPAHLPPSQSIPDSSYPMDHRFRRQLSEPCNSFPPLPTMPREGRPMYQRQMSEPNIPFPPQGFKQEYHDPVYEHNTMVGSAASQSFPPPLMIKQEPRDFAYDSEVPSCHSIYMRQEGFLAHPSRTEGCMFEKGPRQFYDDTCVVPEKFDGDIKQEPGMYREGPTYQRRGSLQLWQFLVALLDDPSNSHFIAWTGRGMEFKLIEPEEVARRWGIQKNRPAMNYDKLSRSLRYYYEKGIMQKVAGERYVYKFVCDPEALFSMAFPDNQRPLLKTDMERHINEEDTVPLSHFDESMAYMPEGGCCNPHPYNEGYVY
SPIB, sequence (Q01892 whole entry): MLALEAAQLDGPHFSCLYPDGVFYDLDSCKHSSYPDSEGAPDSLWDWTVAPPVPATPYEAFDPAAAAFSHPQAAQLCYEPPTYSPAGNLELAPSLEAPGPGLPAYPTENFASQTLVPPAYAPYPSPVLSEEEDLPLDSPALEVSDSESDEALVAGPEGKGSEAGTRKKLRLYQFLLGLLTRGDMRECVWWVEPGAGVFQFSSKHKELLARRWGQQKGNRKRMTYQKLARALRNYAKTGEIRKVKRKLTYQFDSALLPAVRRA
HSF1, sequence (Q00613 whole entry): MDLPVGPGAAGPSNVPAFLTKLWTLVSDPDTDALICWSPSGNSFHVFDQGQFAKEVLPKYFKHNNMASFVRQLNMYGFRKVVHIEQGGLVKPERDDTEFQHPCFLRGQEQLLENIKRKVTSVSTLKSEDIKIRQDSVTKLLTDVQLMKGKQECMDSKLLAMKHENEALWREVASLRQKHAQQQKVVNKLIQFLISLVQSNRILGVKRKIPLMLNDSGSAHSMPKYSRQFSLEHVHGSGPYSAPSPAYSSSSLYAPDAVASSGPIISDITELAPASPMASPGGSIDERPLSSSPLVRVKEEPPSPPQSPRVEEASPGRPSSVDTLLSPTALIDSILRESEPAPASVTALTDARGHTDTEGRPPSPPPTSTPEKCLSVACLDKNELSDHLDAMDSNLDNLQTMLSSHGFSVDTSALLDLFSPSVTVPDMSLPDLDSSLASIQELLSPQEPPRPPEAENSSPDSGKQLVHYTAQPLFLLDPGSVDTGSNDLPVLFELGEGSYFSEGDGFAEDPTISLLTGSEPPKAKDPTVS

CCTACA was tested, and the binding signal [1] was 1.35 fold enrichment (6-mer frequency, TF over GST control), the binding signal [2] was 1.26 fold enrichment (6-mer frequency, TF over GST control) and the binding signal [3] was 1.33 fold enrichment (6-mer frequency, TF over GST control). The binding signal [4] was 1.21 fold enrichment (6-mer frequency, TF over GST control), the binding signal [5] was 1.19 fold enrichment (6-mer frequency, TF over GST control) and the binding signal [6] was 1.18 fold enrichment (6-mer frequency, TF over GST control). For the same sequence, the binding signal [7] was 1.16 fold enrichment (6-mer frequency, TF over GST control), the binding signal [8] was 1.17 fold enrichment (6-mer frequency, TF over GST control) and the binding signal [9] was 1.19 fold enrichment (6-mer frequency, TF over GST control). The binding signal [10] was 1.18 fold enrichment (6-mer frequency, TF over GST control), the binding signal [11] was 1.26 fold enrichment (6-mer frequency, TF over GST control) and the binding signal [12] was 1.07 fold enrichment (6-mer frequency, TF over GST control). For the same sequence, the binding signal [13] was 1.35 fold enrichment (6-mer frequency, TF over GST control), the binding signal [14] was 1.22 fold enrichment (6-mer frequency, TF over GST control) and the binding signal [15] was 1.31 fold enrichment (6-mer frequency, TF over GST control). The binding signal [16] was 1.13 fold enrichment (6-mer frequency, TF over GST control), the binding signal [17] was 1.13 fold enrichment (6-mer frequency, TF over GST control) and the binding signal [18] was 1.01 fold enrichment (6-mer frequency, TF over GST control). For the same sequence, the binding signal [19] was 1.16 fold enrichment (6-mer frequency, TF over GST control).
